Measurements published in PubChem BioAssay.
For some assays here: Measured potencies and affinities stand elsewhere. The source made the active and inactive calls. Unless noted, the rule behind the calls is not given here.

What was measured:
[1] = antimalarial activity against Dd2 strain (AID 2302;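 active = growth inhibition above 50% at the single 2 µM test dose, taken to imply half-maximal potency below 2 µM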;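 note: 0% = DMSO untreated growth and 100% = chloroquine plus artemisinin killed control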); settings: P. falciparum Dd2 in RBCs, LDH growth readout, 72 h; at 2 µM; active compounds read high
[2] = HepG2 cytotoxicity, primary screen, cytotoxicity control for P. falciparum antimalarial project, cell-based, ATP luminescence (AID 2303;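 active = inhibition above 50%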;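 note: 0% = DMSO wells and 100% = digitonin-killed cells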); settings: HepG2 viability, 24-48 h, at 10 µM, active compounds read high
[3] = target: L-lactate dehydrogenase (Plasmodium falciparum (isolate CDC / Honduras)) (UniProt Q27743); experiment: PfLDH activity inhibition – cell lysate, 3D7 strain, counter-screen for P. falciparum growth inhibition project (AID 2304);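 note: 0% = vehicle and 100% = reference inhibitor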; settings: P. falciparum 3D7 crude extract, LDH APAD/NBT absorbance; at 2 µM; active compounds read high
Sequence of L-lactate dehydrogenase (Plasmodium falciparum (isolate CDC / Honduras)) (Q27743 whole entry, looked up): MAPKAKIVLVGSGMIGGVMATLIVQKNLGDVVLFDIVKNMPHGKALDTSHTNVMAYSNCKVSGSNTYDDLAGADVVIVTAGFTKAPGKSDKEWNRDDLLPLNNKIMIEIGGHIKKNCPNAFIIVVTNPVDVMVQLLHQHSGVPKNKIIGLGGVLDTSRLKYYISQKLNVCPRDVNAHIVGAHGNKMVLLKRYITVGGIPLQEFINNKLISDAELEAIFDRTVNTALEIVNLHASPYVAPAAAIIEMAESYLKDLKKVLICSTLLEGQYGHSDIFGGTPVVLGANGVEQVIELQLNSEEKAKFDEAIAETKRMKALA

[4] = inhibition of 3D7 malaria parasite growth – strain 3D7 (AID 2306);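 note: 0% = DMSO wells and 100% = chloroquine plus artemisinin control wells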; settings: P. falciparum 3D7 erythrocytic growth, LDH absorbance, 72 h; at 2 µM; active compounds read high
[5] = target: Calcium-dependent protein kinase 1 (Plasmodium falciparum (isolate 3D7)) (UniProt P62344); experiment: PfCDPK1 kinase inhibitors, biochemical, TCAMS library (AID 1159585; cut-off not given, nearly all actives have IC50 up to about 0.98 µM;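 note: inhibitors leave more ATP so luminescence rises with inhibition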); settings: recombinant PfCDPK1, Kinase-Glo ATP depletion luminescence
Sequence of Calcium-dependent protein kinase 1 (Plasmodium falciparum (isolate 3D7)) (P62344 whole entry, looked up): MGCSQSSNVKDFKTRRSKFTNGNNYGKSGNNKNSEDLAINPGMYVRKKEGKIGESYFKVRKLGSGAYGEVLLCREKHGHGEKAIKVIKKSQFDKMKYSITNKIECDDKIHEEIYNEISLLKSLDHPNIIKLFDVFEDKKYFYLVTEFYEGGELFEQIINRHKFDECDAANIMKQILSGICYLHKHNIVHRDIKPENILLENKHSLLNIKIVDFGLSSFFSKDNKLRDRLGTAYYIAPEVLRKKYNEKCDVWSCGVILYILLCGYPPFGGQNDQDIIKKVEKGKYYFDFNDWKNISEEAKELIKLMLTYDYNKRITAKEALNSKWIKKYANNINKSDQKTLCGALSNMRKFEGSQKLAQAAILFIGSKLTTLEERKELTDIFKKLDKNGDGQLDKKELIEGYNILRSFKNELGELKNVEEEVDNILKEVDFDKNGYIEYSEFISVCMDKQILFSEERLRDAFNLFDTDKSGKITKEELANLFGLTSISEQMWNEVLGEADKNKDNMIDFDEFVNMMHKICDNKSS

[6] = target: Plasmodium falciparum protein kinase 6 (PK6, PF3D7_1337100) (UniProt Q8IDW1); experiment: PfPK6 kinase inhibitors, biochemical, TCAMS library (AID 1159586); settings: recombinant PfPK6, Kinase-Glo ATP depletion luminescence
Sequence of Plasmodium falciparum protein kinase 6 (PK6, PF3D7_1337100) (Q8IDW1 1-305): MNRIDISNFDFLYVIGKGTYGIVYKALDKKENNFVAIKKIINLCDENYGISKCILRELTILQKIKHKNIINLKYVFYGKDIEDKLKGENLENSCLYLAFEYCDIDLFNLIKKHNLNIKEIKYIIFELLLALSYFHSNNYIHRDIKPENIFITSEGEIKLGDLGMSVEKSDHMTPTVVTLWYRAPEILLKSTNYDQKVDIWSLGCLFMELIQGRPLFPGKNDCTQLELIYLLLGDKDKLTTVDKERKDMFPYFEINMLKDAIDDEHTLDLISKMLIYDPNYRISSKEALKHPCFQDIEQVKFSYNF

[7] = target: Protein kinase 7 (PK7), Plasmodium falciparum 3D7 (PF3D7_0213400) (UniProt Q7YTF7); experiment: inhibition of Plasmodium PK7 catalytic activity – biochemical, TCAMS antimalarial set, Kinase-Glo luminescence (AID 1159587); settings: recombinant PfPK7, Kinase-Glo ATP depletion luminescence
Sequence of Protein kinase 7 (PK7), Plasmodium falciparum 3D7 (PF3D7_0213400) (Q7YTF7 1-343): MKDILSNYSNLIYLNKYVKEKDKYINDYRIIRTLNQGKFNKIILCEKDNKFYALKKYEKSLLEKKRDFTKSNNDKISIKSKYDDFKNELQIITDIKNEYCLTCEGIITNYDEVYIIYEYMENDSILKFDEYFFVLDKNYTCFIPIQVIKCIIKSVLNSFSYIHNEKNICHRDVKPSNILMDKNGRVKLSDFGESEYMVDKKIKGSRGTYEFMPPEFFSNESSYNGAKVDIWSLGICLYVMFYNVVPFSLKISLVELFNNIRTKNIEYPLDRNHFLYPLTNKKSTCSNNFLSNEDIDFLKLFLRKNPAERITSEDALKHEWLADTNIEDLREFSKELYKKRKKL

[8] = target: Calcium-dependent protein kinase 4 (Plasmodium falciparum (isolate 3D7)) (UniProt Q8IBS5); experiment: PfCDPK4 kinase inhibitors, biochemical, TCAMS library (AID 1159588; cut-off not given, nearly all actives have IC50 up to about 0.91 µM); settings: recombinant PfCDPK4, Kinase-Glo ATP depletion luminescence
Sequence of Calcium-dependent protein kinase 4 (Plasmodium falciparum (isolate 3D7)) (Q8IBS5 whole entry, looked up): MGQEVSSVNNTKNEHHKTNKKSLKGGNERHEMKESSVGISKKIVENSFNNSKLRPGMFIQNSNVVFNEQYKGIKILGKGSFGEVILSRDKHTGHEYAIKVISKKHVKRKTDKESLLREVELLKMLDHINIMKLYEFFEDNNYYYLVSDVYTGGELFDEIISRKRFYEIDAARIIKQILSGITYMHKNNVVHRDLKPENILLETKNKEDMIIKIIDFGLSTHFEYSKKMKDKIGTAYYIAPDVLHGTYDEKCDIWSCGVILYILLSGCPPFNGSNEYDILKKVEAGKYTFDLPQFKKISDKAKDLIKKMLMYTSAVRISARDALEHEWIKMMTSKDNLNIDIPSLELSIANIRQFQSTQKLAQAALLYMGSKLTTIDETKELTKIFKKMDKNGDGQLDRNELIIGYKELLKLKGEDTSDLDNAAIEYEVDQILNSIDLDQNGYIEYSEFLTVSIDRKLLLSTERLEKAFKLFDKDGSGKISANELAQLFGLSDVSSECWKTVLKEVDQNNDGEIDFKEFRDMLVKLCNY

CN(C)Cc1cccc(-c2ccc(NC(=O)c3ccc4c(=O)n(C5CCCCC5)cnc4c3)cc2)c1
active: growth inhibition [1] 53% | inhibition [2] 92% | growth inhibition [4] 96%
inactive: inhibition [3] -3% | outcome [5] | outcome [6] | outcome [7] | outcome [8]

O=S(=O)(NCCN1CCCC1)c1cccc(-c2cccc(CNCc3ccc(F)cc3)c2)c1
inactive: inhibition [2] 41% | inhibition [3] 4% | outcome [5] | outcome [6] | outcome [7] | outcome [8]
active: growth inhibition [1] 73% | growth inhibition [4] 99%

CN(CCN1CCCC1)c1nc2ccc(-n3cnc4cc(-c5ccc(Cl)cc5)sc4c3=O)cc2[nH]1
inactive: growth inhibition [1] 15% | inhibition [3] 3% | outcome [5] | outcome [6] | outcome [7] | outcome [8]
active: inhibition [2] 76% | growth inhibition [4] 93%

CC1(C)N=C(N)N=C(N)N1c1ccccc1
inactive: growth inhibition [1] 1% | inhibition [2] 16% | inhibition [3] -4% | outcome [5] | outcome [6] | outcome [7] | outcome [8]
active: growth inhibition [4] 98%

CCNc1cc(C(=O)N[C@@H](Cc2ccccc2)[C@H](O)CNC2(C)CCCCC2)cc(N2CCCCS2(=O)=O)c1
active: growth inhibition [1] 98% | growth inhibition [4] 100%
inactive: inhibition [2] 13% | inhibition [3] 2% | outcome [5] | outcome [6] | outcome [7] | outcome [8]

COc1cc(CN2CCC(NC(=O)[C@H](Cc3ccccc3)NC(=O)Nc3ccc(Oc4ccccc4)cc3)C2)ccc1O (stereo not given in full)
active: growth inhibition [4] 92%
inactive: growth inhibition [1] -2% | inhibition [2] 10% | inhibition [3] 6% | outcome [5] | outcome [6] | outcome [7] | outcome [8]

CCOc1ccc(Br)cc1/C=C/C(=O)Nc1ccc(C2CCN(C)CC2)cc1
active: growth inhibition [1] 71% | growth inhibition [4] 100%
inactive: inhibition [2] 30% | inhibition [3] -2% | outcome [5] | outcome [6] | outcome [7] | outcome [8]

CCCCCCCC1=NN2C(=N)C(=Cc3cc(Br)c(OCc4ccc(F)cc4)c(OCC)c3)C(=O)N=C2S1
active: growth inhibition [4] 95%
inactive: growth inhibition [1] -6% | inhibition [2] 4% | inhibition [3] 0% | outcome [5] | outcome [6] | outcome [7] | outcome [8]

COc1c(C2CCN(CCN3CCC(CNC(=O)c4ccc(-c5ccc(C#N)cc5)cc4)CC3)CC2)ccc2c1CCCC2
inactive: inhibition [3] 0% | outcome [5] | outcome [6] | outcome [7] | outcome [8]
active: growth inhibition [1] 100% | inhibition [2] 96% | growth inhibition [4] 100%

Oc1ccc2c(c1CNC1CCCCC1)CCCC2
active: growth inhibition [1] 94% | growth inhibition [4] 98%
inactive: inhibition [2] 0% | inhibition [3] -3% | outcome [5] | outcome [6] | outcome [7] | outcome [8]

Oc1cc(Nc2ccnc3ccc(I)cc23)c(F)cc1Cl
inactive: growth inhibition [1] 13% | inhibition [2] 20% | inhibition [3] 0% | outcome [5] | outcome [6] | outcome [7] | outcome [8]
active: growth inhibition [4] 95%

CCCN1CCN(CCCNc2c3ccccc3nc3ccccc23)CC1
active: growth inhibition [4] 99%
inactive: growth inhibition [1] -1% | inhibition [2] 36% | inhibition [3] -7% | outcome [5] | outcome [6] | outcome [7] | outcome [8]

CC(C)[C@H](NC(=O)c1ccc(O)c(-c2ccc(Cl)c(Cl)c2)c1)C(=O)NCCN(C)C
active: growth inhibition [4] 92%
inactive: growth inhibition [1] 1% | inhibition [2] -4% | inhibition [3] -3% | outcome [5] | outcome [6] | outcome [7] | outcome [8]

CCc1ccc(CN2CCCCC(NC(=O)c3cc(-c4ccccc4F)cs3)C2)cc1 (stereo not given)
inactive: growth inhibition [1] 12% | inhibition [2] 25% | inhibition [3] -4% | outcome [5] | outcome [6] | outcome [7] | outcome [8]
active: growth inhibition [4] 87%

COc1ccc2nc(-c3cc(-c4ccc(NC(=O)CN5CCOCC5)cc4)cnc3N)[nH]c2c1
active: growth inhibition [1] 72% | inhibition [2] 52% | growth inhibition [4] 100%
inactive: inhibition [3] -4% | outcome [5] | outcome [6] | outcome [7] | outcome [8]

COc1ccc(Cc2nc(N=C(N)Nc3ccccc3)ccc2OC)cc1
inactive: inhibition [2] 40% | inhibition [3] 2% | outcome [5] | outcome [6] | outcome [7] | outcome [8]
active: growth inhibition [1] 68% | growth inhibition [4] 93%

CN(C)CCOc1ccc(/C(=C(/CCCn2ccnc2)c2ccccc2)c2ccc(O)cc2)cc1
active: growth inhibition [1] 99% | growth inhibition [4] 101%
inactive: inhibition [2] 13% | inhibition [3] 3% | outcome [5] | outcome [6] | outcome [7] | outcome [8]

CN(C)c1ccc(CN2CCC(NC(=O)c3ccc(-c4ccccc4F)s3)CC2)cc1
active: growth inhibition [4] 86%
inactive: growth inhibition [1] 27% | inhibition [2] 41% | inhibition [3] -3% | outcome [5] | outcome [6] | outcome [7] | outcome [8]

COc1ccc2nccc(NC(=O)OC3CCC(NCc4ccc5c(n4)NC(=O)CS5)CC3)c2c1 (stereo not given)
active: growth inhibition [4] 98%
inactive: growth inhibition [1] 39% | inhibition [2] 9% | inhibition [3] -6% | outcome [5] | outcome [6] | outcome [7] | outcome [8]

CCC(C)C#Cc1c(C)nc(N)nc1N (stereo not given)
active: inhibition [2] 53% | growth inhibition [4] 96%
inactive: growth inhibition [1] -4% | inhibition [3] 3% | outcome [5] | outcome [6] | outcome [7] | outcome [8]

Cc1cccc(C(=O)NC(NC(=S)Nc2cc(Cl)ccc2Cl)C(Cl)(Cl)Cl)c1 (stereo not given)
inactive: inhibition [2] -8% | inhibition [3] 1% | outcome [5] | outcome [6] | outcome [7] | outcome [8]
active: growth inhibition [1] 61% | growth inhibition [4] 94%

O=C(/C=C/c1ccc(C(F)(F)F)cc1)NCCCCCN1CCCN(C(=O)Nc2ccc(F)c(Cl)c2)CC1
inactive: growth inhibition [1] 33% | inhibition [2] 33% | inhibition [3] 0% | outcome [5] | outcome [6] | outcome [7] | outcome [8]
active: growth inhibition [4] 101%

CCN(CC)CCCN(C(=O)Nc1c(Cl)cncc1Cl)c1nc(-c2ccc(F)cc2)cs1
inactive: inhibition [2] 37% | inhibition [3] -5% | outcome [5] | outcome [6] | outcome [7] | outcome [8]
active: growth inhibition [1] 93% | growth inhibition [4] 101%

CCC[C@@H]1CCN[C@H]([C@H](O)c2ccnc3ccc(OC)cc23)C1
active: growth inhibition [1] 69% | growth inhibition [4] 99%
inactive: inhibition [2] -3% | inhibition [3] -1% | outcome [5] | outcome [6] | outcome [7] | outcome [8]

Cc1cc(C(F)(F)F)nn1-c1ccc(NC(=O)c2ccco2)cc1
active: growth inhibition [1] 93% | growth inhibition [4] 94%
inactive: inhibition [2] 14% | inhibition [3] -3% | outcome [5] | outcome [6] | outcome [7] | outcome [8]

O=C(/C=C/C=C/c1ccccc1)NCCCCCN1CCC(c2c[nH]c3ccccc23)CC1
active: growth inhibition [4] 85%
inactive: growth inhibition [1] 7% | inhibition [2] 28% | inhibition [3] 4% | outcome [5] | outcome [6] | outcome [7] | outcome [8]

CCCCn1c(Sc2ccc(C#N)c([N+](=O)[O-])c2)nnc1-c1cc(OC)cc(OC)c1
active: growth inhibition [1] 70% | growth inhibition [4] 94%
inactive: inhibition [2] 7% | inhibition [3] 2% | outcome [5] | outcome [6] | outcome [7] | outcome [8]

CCCN(Cc1nnc(-c2cccs2)o1)C(=O)CSc1nnnn1-c1ccc(C)c(C)c1
inactive: inhibition [2] -7% | inhibition [3] 0% | outcome [5] | outcome [6] | outcome [7] | outcome [8]
active: growth inhibition [1] 80% | growth inhibition [4] 96%

CCCNCCc1ccc(NS(=O)(=O)c2cccc(-c3ccc(Cl)cc3)c2)cc1
active: growth inhibition [4] 101%
inactive: growth inhibition [1] 36% | inhibition [2] 36% | inhibition [3] 0% | outcome [5] | outcome [6] | outcome [7] | outcome [8]

O=C(Nc1cccc(CN2CCN(C(=O)c3ccccc3)CC2)c1)c1ccco1
inactive: growth inhibition [1] 42% | inhibition [2] 6% | inhibition [3] -2% | outcome [5] | outcome [6] | outcome [7] | outcome [8]
active: growth inhibition [4] 95%

FC(F)(F)c1cccc(CNCC2CCN(Cc3ccc4c(c3)OCO4)CC2)c1
active: growth inhibition [4] 100%
inactive: growth inhibition [1] 19% | inhibition [2] 21% | inhibition [3] 1% | outcome [5] | outcome [6] | outcome [7] | outcome [8]

COc1cc(Nc2ncc3c(C)nc(-c4cc5ccccc5[nH]4)n3n2)cc(OC)c1OC
active: growth inhibition [1] 65% | growth inhibition [4] 91%
inactive: inhibition [2] 19% | inhibition [3] 7% | outcome [5] | outcome [6] | outcome [7] | outcome [8]

CC(=O)Nc1cccc(C(=O)Nc2cccc(-c3cccc(-c4nc5ccc(F)cc5[nH]4)c3)c2)c1
active: inhibition [2] 51% | growth inhibition [4] 101%
inactive: growth inhibition [1] 44% | inhibition [3] -5% | outcome [5] | outcome [6] | outcome [7] | outcome [8]

Cc1cccc2[nH]c(-c3ccc(-c4cccc(CNCCc5ccncc5)c4)cc3)nc12
inactive: inhibition [2] 28% | inhibition [3] 2% | outcome [5] | outcome [6] | outcome [7] | outcome [8]
active: growth inhibition [1] 95% | growth inhibition [4] 101%

COc1ccc(CN2C(=S)N(Cc3ccccc3)C(=O)C2CC(=O)Nc2ccccc2)cc1OC (stereo not given)
active: growth inhibition [1] 73% | growth inhibition [4] 96%
inactive: inhibition [2] 6% | inhibition [3] -2% | outcome [5] | outcome [6] | outcome [7] | outcome [8]

CN1CCN(CCCN(Cc2ccc(-c3cccc(CNC4CCCC4)c3)cc2)C(=O)/C=C/c2ccccc2)CC1
active: growth inhibition [1] 87% | growth inhibition [4] 100%
inactive: inhibition [2] 36% | inhibition [3] 4% | outcome [5] | outcome [6] | outcome [7] | outcome [8]

CCCC(CNCc1cccc(I)c1)CNc1cc(=O)c2ccccc2[nH]1 (stereo not given)
active: growth inhibition [1] 96% | growth inhibition [4] 100%
inactive: inhibition [2] -3% | inhibition [3] 7% | outcome [5] | outcome [6] | outcome [7] | outcome [8]

CCCCCCC1(C)N=C(N)N=C(N)C1c1ccc(Cl)c(Cl)c1 (stereo not given)
active: growth inhibition [4] 94%
inactive: growth inhibition [1] 43% | inhibition [2] 18% | inhibition [3] -9% | outcome [5] | outcome [6] | outcome [7] | outcome [8]

COc1ccc2nccc([C@@H](O)CN3CCC(NC(=O)c4ccc(OC)c(N)c4)CC3)c2c1
inactive: growth inhibition [1] 0% | inhibition [2] 9% | inhibition [3] -3% | outcome [5] | outcome [6] | outcome [7] | outcome [8]
active: growth inhibition [4] 93%

Cc1cc(C(=O)CSc2nc3ccccc3n2-c2ccccc2)c(C)n1C1CCS(=O)(=O)C1 (stereo not given)
inactive: growth inhibition [1] -3% | inhibition [2] -18% | inhibition [3] 0% | outcome [5] | outcome [6] | outcome [7] | outcome [8]
active: growth inhibition [4] 92%
